# Out of some 310,000 compounds screened, about 14,000 (4.5%) showed an effect of 50% or more. Effects have a minus sign here. The full list was thinned out, with strong results kept by preference.
# Biological target: human ether-à-go-go-related gene (hERG) potassium channel (human, UniProt Q12809)
# Assay: primary screen, population patch clamp on CHO cells stably expressing hERG; higher = less effect of the substance
# 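Further: peak tail current of the secondary pulse compared with the same well before compound.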
# Chain of human ether-à-go-go-related gene (hERG) potassium channel (Q12809 whole entry, looked up): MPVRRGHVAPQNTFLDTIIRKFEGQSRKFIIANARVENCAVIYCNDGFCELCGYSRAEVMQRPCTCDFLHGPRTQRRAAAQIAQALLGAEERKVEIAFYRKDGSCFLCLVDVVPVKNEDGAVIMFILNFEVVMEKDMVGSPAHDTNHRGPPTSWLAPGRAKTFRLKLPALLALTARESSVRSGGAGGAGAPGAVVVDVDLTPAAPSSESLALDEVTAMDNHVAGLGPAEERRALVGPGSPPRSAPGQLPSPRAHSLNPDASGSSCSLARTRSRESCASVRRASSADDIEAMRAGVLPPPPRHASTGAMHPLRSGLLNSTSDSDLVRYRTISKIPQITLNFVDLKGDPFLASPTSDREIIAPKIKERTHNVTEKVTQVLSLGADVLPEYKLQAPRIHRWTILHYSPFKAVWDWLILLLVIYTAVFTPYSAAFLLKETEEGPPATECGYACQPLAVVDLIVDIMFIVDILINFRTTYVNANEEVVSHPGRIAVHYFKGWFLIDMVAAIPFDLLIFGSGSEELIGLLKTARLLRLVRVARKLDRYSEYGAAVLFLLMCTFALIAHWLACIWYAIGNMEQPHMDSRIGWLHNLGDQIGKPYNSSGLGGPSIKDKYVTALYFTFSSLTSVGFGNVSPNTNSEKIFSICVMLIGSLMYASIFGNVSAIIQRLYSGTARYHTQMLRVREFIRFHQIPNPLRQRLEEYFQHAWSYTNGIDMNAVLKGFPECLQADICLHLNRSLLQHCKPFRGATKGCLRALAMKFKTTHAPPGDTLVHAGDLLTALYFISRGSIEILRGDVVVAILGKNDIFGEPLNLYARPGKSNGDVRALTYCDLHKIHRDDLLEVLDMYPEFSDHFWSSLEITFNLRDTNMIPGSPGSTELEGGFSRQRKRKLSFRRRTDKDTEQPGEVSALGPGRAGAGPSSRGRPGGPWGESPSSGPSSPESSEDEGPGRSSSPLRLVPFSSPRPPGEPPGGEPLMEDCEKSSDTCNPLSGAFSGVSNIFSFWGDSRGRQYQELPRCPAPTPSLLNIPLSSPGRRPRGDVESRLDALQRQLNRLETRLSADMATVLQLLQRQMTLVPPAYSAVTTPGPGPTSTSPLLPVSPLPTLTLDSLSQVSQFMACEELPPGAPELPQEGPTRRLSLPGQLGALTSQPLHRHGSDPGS
row,Structure (SMILES),"hERG current change (%, negative = inhibition) at 10uM [%]"
1,O=C(O)Cn1nc(C(F)(F)F)c2c1CCC2,20.4
2,CCOc1cc(S(=O)(=O)NCC2CCCO2)ccc1F (centres unmarked),13.8
3,O=C(NCc1ccco1)C1CC(=O)N(c2ccc(O)cc2)C1 (centres unmarked),-10.2
4,CC(C(=O)Nc1nccs1)N1C(=O)c2ccccc2S1(=O)=O (centres unmarked),11.5
5,C[C@]12CCC(OC(=O)CCC(=O)O)CC1=CCC1C2CC[C@]2(C)C(=O)CCC12 (some centres unmarked),11.5
6,O=C(Nc1c2c(nn1-c1ccccc1)CS(=O)C2)c1ccc(S(=O)(=O)N2CCOCC2)cc1 (centres unmarked),17.4
7,Cc1noc2ncnc(N3CCN(c4cccc(Cl)c4)CC3)c12,-52
8,COc1ccc(NC(=O)CN(C)C(=O)c2cc(S(=O)(=O)N3CCCCCC3)ccc2OC)cc1,-24
9,COc1cc(CNCCNC(=O)c2nonc2N)ccc1OCc1ccc(Cl)nc1.Cl,-56.4
10,CC1CCCC(C)N1CC(O)COCC1COc2ccccc2O1.Cl (centres unmarked),-15.8
11,CCN(CC)CCN(Cc1cc2cc(C)cc(C)c2[nH]c1=O)C(=S)NCc1ccco1,-52.5
12,Cn1c(NNC(=O)c2cccc3ccccc23)cc(=O)n(C)c1=O,6.73
13,CCc1ccc(OCC(O)CN2CCN(c3ccc(OC)cc3)CC2)cc1.Cl (centres unmarked),-49.3
14,CC(=O)N1CCN(CC(=O)Nc2ccc([N+](=O)[O-])cc2Br)CC1,-75.3
15,COc1ccccc1C1C(C#N)=C(N)Oc2cc(C)n(Cc3ccccn3)c(=O)c21 (centres unmarked),-2.81
16,O=C(CCc1ccc(S(=O)(=O)N2CCCCC2)cc1)c1nnc(-c2ccccc2)o1,-12.7
17,CCOC(=O)c1cc(C#N)c(N2CCNCC2)nc1C(F)(F)F,-12.3
18,Cc1noc(C)c1COc1ccc(C(=O)OCC(N)=O)cc1,18
19,CCC(=O)c1ccc(N2CCN(C(=O)c3ccccc3Br)CC2)c(F)c1,-26.8
20,CCOC(=O)Cc1nn(C(C)C)c(=O)c2ccccc12,26.6
21,CSc1cccc(N2CC(C(=O)N(Cc3nnc(-c4ccccc4Cl)o3)C3CC3)CC2=O)c1 (centres unmarked),-55.5
22,O=C(Nc1ccc2c(c1)CCC2)C1CCN(c2c3c(nc4ncnn24)CCC3)CC1,-73.1

row,Structure (SMILES),"hERG current change (%, negative = inhibition) at 10uM [%]"
1,Cc1nn(C)c(C)c1NS(=O)(=O)c1ccccc1Cl,4.16
2,CC(=O)NN1C(=O)/C(=C/c2ccc(Br)o2)SC1=S,2.1
3,O=C(OCC(=O)N1CCN(C(=O)c2ccco2)CC1)c1cc(-c2cccc(Br)c2)nc2ccccc12,-19.6
4,O=C(c1ccco1)N1CCCN(Cc2nc(Cc3ccccc3)no2)CC1,-25.8
5,CCCN(C(=O)CSCc1ccccc1C)c1c(N)n(Cc2ccccc2)c(=O)[nH]c1=O,-4.64
6,O=S(=O)(c1ccccc1F)N1CCC(c2nc3ccccc3[nH]2)CC1,-13.3
7,CCOC(=O)c1c(C)nc2ccccc2c1-c1ccccc1.Cl,-30.8
8,COc1cc(C(=O)Nc2nc(-c3ccc(C)cc3)cs2)ccc1OCC(=O)N1CCOCC1,-18.9
9,COc1cc2c(cc1OC)C1(CCCC1)CNC2c1cccc([N+](=O)[O-])c1 (centres unmarked),-43.3
10,C=CCOc1ccc(/C=C/C(=O)OC(C)C(=O)Nc2ccc(NC(C)=O)cc2)cc1 (centres unmarked),4.6
11,C=CCNC(=O)C(C)N1c2cccc3cccc(c23)S1(=O)=O (centres unmarked),9.53
12,COc1ccc(C(CNc2ncnc3sc(C)c(C)c23)N(C)C)cc1 (centres unmarked),-56.4
13,C[C@]1(C(=O)NCCCNc2ncc(C(F)(F)F)cc2Cl)C=C[C@@H](Cc2ccccc2)N1C(=O)c1ccccc1,7.01
14,CCc1ccc(NC(=O)CSc2nc(=O)n(CCCN3CCOCC3)c3c2CCCC3)cc1,-54.7
15,O=C(CCCSc1nc2ccccc2[nH]1)Nc1nnc(C2CC2)s1,-1.62
16,CCN1CCN(CCCNC(=O)c2ccc3c(Cl)c4c(nc3c2)CCCC4)CC1,-46.8
17,O=C(NCCCN1CCCC1)c1ccc2c(c1)N(Cc1ccccc1)CCS2,-69.6
18,COc1ccc(C(=O)O)cc1S(=O)(=O)Nc1ccc(C)cc1,23.1
19,C/C(=C1/SC(N2CCOCC2)=NC1=O)c1ccc(Br)cc1,14.8
20,Cc1cc(C)n2nc(C(=O)Nc3ccc(S(=O)(=O)N(C)C)cc3)nc2n1,-2.93
21,CC(C)OC(=O)/C(C#N)=C/c1cn(Cc2ccccc2)c2ccccc12,-6.73
22,COc1ccccc1-n1c(SCC(=O)NC2CC2)nc2ccccc2c1=O,-23.1
